# In PubChem BioAssay (NCATS):
# Values joined by “and” are separate entries in the source; they are usually repeats but may differ in a detail not shown here. Equal values may be shown once. Records with an inconclusive call do not appear. A call without a number means that no potency is given here. Active and inactive are the calls of the source. Unless noted, calls follow the shape of the dose curve; as a rule, active = well fitted curve in the direction sought with a large enough effect; inconclusive = small, poorly fitted or top-dose-only effect, or another doubt; inactive = no such curve, though single readings can be large; an effect the other way counts as inactive or inconclusive.
# What was measured:
# [1] = qHTS profiling for inhibitors of Plasmodium falciparum proliferation (AID 504749); also: nearly all actives have a fitted effect of over 60% in size; conditions: P. falciparum in erythrocytes, SYBR Green DNA, 72 h
# Procedure, shortened: (§1)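 P. falciparum-infected erythrocytes (0.3% parasitemia, 2.5% hematocrit) incubated with compound 72 h at 37 C, 5% CO2. Parasite DNA detected by SYBR Green after lysis, overnight at room temperature; normalised to 0.29 uM artemisinin and DMSO.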
# 3D7 = assay: as above; conditions: P. falciparum in erythrocytes, SYBR Green DNA, 72 h; series mostly up to 28.7 µM
# Procedure, shortened: as §1
# 7G8 = assay: as above; conditions: P. falciparum in erythrocytes, SYBR Green DNA, 72 h; series mostly up to 28.7 µM
# Procedure, shortened: as §1
# AA1029 = assay: as above; conditions: P. falciparum in erythrocytes, SYBR Green DNA, 72 h; series mostly up to 28.7 µM
# Procedure, shortened: as §1
# AS120 = assay: as above; conditions: P. falciparum in erythrocytes, SYBR Green DNA, 72 h; series mostly up to 28.7 µM
# Procedure, shortened: as §1
# ATS189 = assay: as above; conditions: P. falciparum in erythrocytes, SYBR Green DNA, 72 h; series mostly up to 28.7 µM
# Procedure, shortened: as §1
# [2] = qHTS drug screen for cell cycle checkpoint inhibitors in PARPi-resistant BRCA-mutant ovarian cancer cell lines. (AID 1963452; calls by dose curve); conditions: PEO1/OlaR viability, CellTiter-Glo luminescence, 96 h, stronger effect = lower value
# Procedure, shortened: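 PEO1, PEO4 and PEO1/OlaR ovarian cancer cells, 600 per well, exposed 96 h at 37C to a dilution series. Viability read by CellTiter-Glo luminescence, normalized to DMSO and empty wells; activity summarized as Z-AUC.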
# [3] = target: Cytochrome P450 3A4 (Homo sapiens) (UniProt P08684); assay: qHTS for inhibitors of CYP3A4 against the NCATS DSHEA and TCM libraries (AID 1919971);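 also: inhibition lowers luminescence from luciferin made by CYP3A4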
# Chain of Cytochrome P450 3A4 (Homo sapiens) (P08684 whole entry, looked up, canonical isoform): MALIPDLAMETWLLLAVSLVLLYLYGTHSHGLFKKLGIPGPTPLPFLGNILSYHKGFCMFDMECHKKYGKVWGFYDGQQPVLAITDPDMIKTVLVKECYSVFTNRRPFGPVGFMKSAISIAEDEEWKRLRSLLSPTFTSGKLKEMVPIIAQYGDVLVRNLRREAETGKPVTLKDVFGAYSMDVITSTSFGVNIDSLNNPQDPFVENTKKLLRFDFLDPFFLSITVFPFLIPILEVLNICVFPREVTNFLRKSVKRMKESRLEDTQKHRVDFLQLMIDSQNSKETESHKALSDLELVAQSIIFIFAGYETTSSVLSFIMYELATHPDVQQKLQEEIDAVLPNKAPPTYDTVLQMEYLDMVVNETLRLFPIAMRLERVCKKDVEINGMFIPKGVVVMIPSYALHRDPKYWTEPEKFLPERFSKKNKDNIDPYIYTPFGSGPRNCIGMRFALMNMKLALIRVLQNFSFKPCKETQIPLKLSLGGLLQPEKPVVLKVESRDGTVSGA
# Procedure, shortened: (§2)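 Read-out is luminescence after P450-Glo detection (30 min, RT). Before that: 15 min compound–enzyme preincubation, then 30-45 min reaction with 1x NADPH regeneration solution, substrate concentration isoform-specific.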
# [4] = target: Cytochrome P450 2D6 (Homo sapiens) (UniProt P10635); assay: qHTS for inhibitors of CYP2D6 against the NCATS DSHEA and TCM libraries (AID 1919972)
# Chain of Cytochrome P450 2D6 (Homo sapiens) (P10635 whole entry, looked up): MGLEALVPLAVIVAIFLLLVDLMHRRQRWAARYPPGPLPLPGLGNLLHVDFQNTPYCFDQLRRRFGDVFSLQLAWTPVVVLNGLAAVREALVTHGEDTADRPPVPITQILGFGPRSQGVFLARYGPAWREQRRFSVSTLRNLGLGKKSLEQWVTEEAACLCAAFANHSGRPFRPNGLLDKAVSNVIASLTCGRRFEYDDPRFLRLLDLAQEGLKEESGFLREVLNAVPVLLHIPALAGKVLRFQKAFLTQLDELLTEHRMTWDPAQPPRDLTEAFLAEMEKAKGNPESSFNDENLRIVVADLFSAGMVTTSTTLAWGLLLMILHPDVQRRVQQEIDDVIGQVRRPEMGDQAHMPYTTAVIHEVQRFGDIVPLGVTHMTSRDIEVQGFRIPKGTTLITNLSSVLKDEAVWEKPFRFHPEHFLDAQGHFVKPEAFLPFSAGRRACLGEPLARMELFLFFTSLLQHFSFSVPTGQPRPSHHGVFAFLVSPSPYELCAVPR
# Procedure, shortened: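 Luminescent P450-Glo read-out of CYP2D6 turnover of a luciferin substrate after NADPH-driven reaction of 30-45 min at room temperature. Compounds were first preincubated 15 min with enzyme at titrated concentrations; quinidine was the intraplate control.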
# [5] = target: Cytochrome P450 2C9 (Homo sapiens) (UniProt P11712); assay: qHTS for inhibitors of CYP2C9 against the NCATS DSHEA and TCM libraries (AID 1919973);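 also: luminogenic pro-luciferin CYP2C9 substrate turned into luciferin with NADPH regeneration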
# Chain of Cytochrome P450 2C9 (Homo sapiens) (P11712 whole entry, looked up): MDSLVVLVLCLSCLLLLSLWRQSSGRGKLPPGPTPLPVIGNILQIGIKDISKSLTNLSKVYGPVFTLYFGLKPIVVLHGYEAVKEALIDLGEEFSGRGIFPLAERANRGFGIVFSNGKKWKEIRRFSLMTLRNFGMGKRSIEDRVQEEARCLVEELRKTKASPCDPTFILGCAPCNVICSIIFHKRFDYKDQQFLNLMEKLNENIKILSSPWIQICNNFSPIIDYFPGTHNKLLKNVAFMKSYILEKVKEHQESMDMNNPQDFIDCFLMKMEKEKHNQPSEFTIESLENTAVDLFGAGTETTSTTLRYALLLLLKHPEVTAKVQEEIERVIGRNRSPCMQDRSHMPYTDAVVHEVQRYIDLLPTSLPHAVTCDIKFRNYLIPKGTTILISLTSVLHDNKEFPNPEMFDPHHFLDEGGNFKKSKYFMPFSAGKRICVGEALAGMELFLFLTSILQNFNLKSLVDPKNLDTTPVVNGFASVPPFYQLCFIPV
# Procedure, shortened: as §2
# [6] = KB-3-1 P-gp reporter qHTS against the NCATS DSHEA and TCM libraries (AID 1919975)
# Procedure, shortened: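 KB-3-1 parental line, 1536-well qHTS: cells seeded, ~4 h attachment, pintool compound addition, ~72 h at 37C, then CellTiter-Glo, 30 min RT, luminescence. Concentration-response format.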
# [7] = target: Cytochrome P450 1A2 (Homo sapiens) (UniProt P05177); assay: qHTS for inhibitors of CYPIA2 against the NCATS DSHEA and TCM libraries (AID 1919976);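 also: light from luciferin formed by CYP1A2 from a pro-luciferin substrate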
# Chain of Cytochrome P450 1A2 (Homo sapiens) (P05177 whole entry, looked up): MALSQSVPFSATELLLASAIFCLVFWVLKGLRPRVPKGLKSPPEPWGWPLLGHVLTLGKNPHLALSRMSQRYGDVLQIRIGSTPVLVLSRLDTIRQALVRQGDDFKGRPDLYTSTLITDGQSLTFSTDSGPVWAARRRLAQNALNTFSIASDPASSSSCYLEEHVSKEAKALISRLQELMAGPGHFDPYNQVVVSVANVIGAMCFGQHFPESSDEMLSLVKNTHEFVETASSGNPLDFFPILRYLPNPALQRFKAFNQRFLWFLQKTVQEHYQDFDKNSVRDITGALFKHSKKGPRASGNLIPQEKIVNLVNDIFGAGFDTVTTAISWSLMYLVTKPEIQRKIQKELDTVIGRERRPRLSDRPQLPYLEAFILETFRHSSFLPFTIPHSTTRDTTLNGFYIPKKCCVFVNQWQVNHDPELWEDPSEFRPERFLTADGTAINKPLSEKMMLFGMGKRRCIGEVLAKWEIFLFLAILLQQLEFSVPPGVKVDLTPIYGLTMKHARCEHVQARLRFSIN
# Procedure, shortened: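 CYP1A2 + luciferin substrate, 100 mM KPO4-type buffer; cmpd 15 min RT; 1x NADPH regen, 30-45 min RT dark; detection reagent 30 min RT; luminescence. Minus-enzyme wells as background; furafylline intraplate control.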
# [8] = qHTS Counterscreen for compound interference against the NCATS DSHEA and TCM libraries (AID 1919978); conditions: firefly luciferase detection reagent interference, luminescence;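 also: compounds preincubated with 1 µM D-luciferin or buffer before detection reagent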
# Procedure, shortened: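 Compounds, titrated from 19.5 nM to 39.8 uM final, were pinned onto 1 uM D-luciferin or plain 100 mM potassium phosphate. After 15 min at room temperature, luciferin detection reagent was added for 30 min before the luminescence read.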
# [9] = Dual reporter qHTS for agonist of Pregnane X Receptor (hPXR) against the NCATS DSHEA and TCM libraries: Fluorescence readout (AID 1920058)
# Procedure, shortened: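 HepG2 hPXR-Luc, 2000 cells/well, 5 h attach; cpds ~24 h, 37 °C/5% CO2; CellTiter-Fluor 1 h; fluor. Ex/Em 405/540 nm = viability.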
# [10] = target: Nuclear receptor subfamily 1 group I member 2 (Homo sapiens) (UniProt O75469); assay: Dual reporter qHTS for agonist of Pregnane X Receptor (hPXR) against the NCATS DSHEA and TCM libraries: Luminescence readout (AID 1920059)
# Chain of Nuclear receptor subfamily 1 group I member 2 (Homo sapiens) (O75469 whole entry, looked up): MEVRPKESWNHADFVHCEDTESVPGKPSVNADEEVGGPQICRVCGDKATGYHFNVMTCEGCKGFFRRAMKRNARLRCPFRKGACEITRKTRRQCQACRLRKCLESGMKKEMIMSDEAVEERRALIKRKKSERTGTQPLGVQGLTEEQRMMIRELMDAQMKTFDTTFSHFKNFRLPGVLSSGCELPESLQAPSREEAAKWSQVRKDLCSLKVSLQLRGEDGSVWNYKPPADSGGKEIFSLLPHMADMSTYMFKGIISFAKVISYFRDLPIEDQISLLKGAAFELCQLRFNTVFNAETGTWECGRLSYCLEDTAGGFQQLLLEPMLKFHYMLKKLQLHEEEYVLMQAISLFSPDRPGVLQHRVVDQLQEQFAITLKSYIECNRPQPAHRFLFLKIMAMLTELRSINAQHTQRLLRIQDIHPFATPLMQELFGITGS
# Procedure, shortened: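 hPXR-Luc HepG2 cells, 2000/well in 5% charcoal-stripped FBS medium, attached 5 h, then exposed 24 h at 37C to compounds. Viability by CellTiter-Fluor, then luciferase luminescence with ONE-Glo.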
# [11] = Dual reporter qHTS for antagonist of Pregnane X Receptor (hPXR) against the NCATS DSHEA and TCM libraries: Fluorescence Readout (AID 1920061)
# Procedure, shortened: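 hPXR-Luc HepG2 cells exposed 24 h at 37 C to compounds with 2 uM rifampicin in antagonist mode; luciferase luminescence measured by ONE-Glo, with CellTiter-Fluor viability read beforehand.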
# [12] = at 28.7 µM (top of the series), parasite line A
# [13] = at 28.7 µM (top of the series), parasite line B
# [14] = at 12.8 µM (top of the series), parasite line A
# [15] = at 12.8 µM (top of the series), parasite line B
compound,measurement,setting,value
CC(O)CN(CCN(CC(C)O)CC(C)O)CC(C)O (centres undefined),"activity, negative = inhibition",[1]; [12],7.8% (inactive)
same,"activity, negative = inhibition",[1]; [13],-1.51% (inactive)
same,Potency,3D7,inactive
same,Potency,7G8,inactive
same,Potency,AA1029,inactive
same,Potency,AS120,inactive
same,Potency,ATS189,inactive
NC(=O)c1ncn([C@@H]2O[C@H](CO)[C@@H](O)[C@H]2O)c1N,Z-AUC,[2],-0.269 (inactive)
same,Z-AUC,[2]; measured here: PEO1 parental Z-AUC,-0.745
same,Z-AUC,[2]; measured here: PEO4 Z-AUC,-0.555
C[C@](N)(Cc1ccc(O)cc1)C(=O)O,"activity, negative = inhibition",[1]; [12],4.44% (inactive)
same,"activity, negative = inhibition",[1]; [13],11.9% (inactive)
same,Potency,3D7,inactive
same,Potency,7G8,inactive
same,Potency,AA1029,inactive
same,Potency,AS120,inactive
same,Potency,ATS189,inactive
CCCCN(CCCC)CCCOC(=O)c1ccc(N)cc1,"activity, negative = inhibition",[1]; [14],-10.5% (inactive)
same,"activity, negative = inhibition",[1]; [15],3.88% (inactive)
same,Potency,3D7,inactive
same,Potency,7G8,inactive
same,Potency,AA1029,inactive
same,Potency,AS120,inactive
same,Potency,ATS189,inactive
O=C1O[C@H]([C@@H](O)CO)C(O)=C1O,outcome,[3],inactive
same,outcome,[4],inactive
same,outcome,[5],inactive
same,outcome,[6],inactive
same,outcome,[7],inactive
same,max response,[8],-0.0092% (inactive)
same,outcome,[9],inactive
same,outcome,[10],inactive
same,outcome,[11],inactive
same,"activity, negative = inhibition",[1]; [12],10.5% (inactive)
same,"activity, negative = inhibition",[1]; [13],5.51% (inactive)
same,Potency,3D7,inactive
same,Potency,7G8,inactive
same,Potency,AA1029,inactive
same,Potency,AS120,inactive
same,Potency,ATS189,inactive
CC(C)(C)C(=O)NCCCC(=O)O,"activity, negative = inhibition",[1]; [12],13.3% (inactive)
same,"activity, negative = inhibition",[1]; [13],-4.47% (inactive)
same,Potency,3D7,inactive
same,Potency,7G8,inactive
same,Potency,AA1029,inactive
same,Potency,AS120,inactive
same,Potency,ATS189,inactive
O=C(O)CC(O)C(=O)O (centres undefined),"activity, negative = inhibition",[1]; [12],10.4% (inactive)
same,"activity, negative = inhibition",[1]; [13],3.5% (inactive)
same,Potency,3D7,inactive
same,Potency,7G8,inactive
same,Potency,AA1029,inactive
same,Potency,AS120,inactive
same,Potency,ATS189,inactive
[O-][n+]1cccc(CO)c1,"activity, negative = inhibition",[1]; [12],-0.247% (inactive)
same,"activity, negative = inhibition",[1]; [13],11.6% (inactive)
same,Potency,3D7,inactive
same,Potency,7G8,inactive
same,Potency,AA1029,inactive
same,Potency,AS120,inactive
same,Potency,ATS189,inactive
C[C@H](N)[C@H](O)c1cccc(O)c1,"activity, negative = inhibition",[1]; [14],4.05% (inactive)
same,"activity, negative = inhibition",[1]; [15],-0.641% (inactive)
same,Potency,3D7,inactive
same,Potency,7G8,inactive
same,Potency,AA1029,inactive
same,Potency,AS120,inactive
same,Potency,ATS189,inactive
O=C(O)[C@@H]1CSCN1,"activity, negative = inhibition",[1]; [12],8.72% (inactive)
same,"activity, negative = inhibition",[1]; [13],-0.798% (inactive)
same,Potency,3D7,inactive
same,Potency,7G8,inactive
same,Potency,AA1029,inactive
same,Potency,AS120,inactive
same,Potency,ATS189,inactive
Cc1cc(O)cc2c1O[C@](C)(CCC[C@H](C)CCC[C@H](C)CCCC(C)C)CC2,"activity, negative = inhibition",[1]; [12],-4.03% (inactive)
same,"activity, negative = inhibition",[1]; [13],-6.42% (inactive)
same,Potency,3D7,inactive
same,Potency,7G8,inactive
same,Potency,AA1029,inactive
same,Potency,AS120,inactive
same,Potency,ATS189,inactive
C#CCN(C)Cc1ccccc1,"activity, negative = inhibition",[1]; [14],7.21% (inactive)
same,"activity, negative = inhibition",[1]; [15],-0.897% (inactive)
same,Potency,3D7,inactive
same,Potency,7G8,inactive
same,Potency,AA1029,inactive
same,Potency,AS120,inactive
same,Potency,ATS189,inactive
COc1ccc(S(=O)(=O)Nc2nnc(CC(C)C)s2)cc1,"activity, negative = inhibition",[1]; [12],3.77% (inactive) and -5.99% (inactive)
same,"activity, negative = inhibition",[1]; [13],15.9% (inactive) and -5.44% (inactive)
same,Potency,3D7,inactive
same,Potency,7G8,inactive
same,Potency,AA1029,inactive
same,Potency,AS120,inactive
same,Potency,ATS189,inactive
CC(O)COc1ccccc1 (centres undefined),"activity, negative = inhibition",[1]; [12],5.76% (inactive)
same,"activity, negative = inhibition",[1]; [13],0.212% (inactive)
same,Potency,3D7,inactive
same,Potency,7G8,inactive
same,Potency,AA1029,inactive
same,Potency,AS120,inactive
same,Potency,ATS189,inactive
Cc1ncc(COP(=O)(O)O)c(C=O)c1O,"activity, negative = inhibition",[1]; [12],-4.1% (inactive)
same,"activity, negative = inhibition",[1]; [13],3.77% (inactive)
same,Potency,3D7,inactive
same,Potency,7G8,inactive
same,Potency,AA1029,inactive
same,Potency,AS120,inactive
same,Potency,ATS189,inactive
O=C(O)c1ccccn1,"activity, negative = inhibition",[1]; [12],0.929% (inactive)
same,"activity, negative = inhibition",[1]; [13],-26.4% (inactive)
same,Potency,3D7,inactive
same,Potency,7G8,inactive
same,Potency,AA1029,inactive
same,Potency,AS120,inactive
same,Potency,ATS189,inactive
CCN(CC)CCSC(=O)C(c1ccccc1)c1ccccc1,"activity, negative = inhibition",[1]; [12],10.5% (inactive) and 6.38% (inactive)
same,"activity, negative = inhibition",[1]; [13],-0.418% (inactive) and -7.05% (inactive)
same,Potency,3D7,inactive
same,Potency,7G8,inactive
same,Potency,AA1029,inactive
same,Potency,AS120,inactive
same,Potency,ATS189,inactive
NCCNCCNCCN,"activity, negative = inhibition",[1]; [12],4.28% (inactive)
same,"activity, negative = inhibition",[1]; [13],2.86% (inactive)
same,Potency,3D7,inactive
same,Potency,7G8,inactive
same,Potency,AA1029,inactive
same,Potency,AS120,inactive
same,Potency,ATS189,inactive
Cc1cc(CC(=O)O)n(C)c1C(=O)c1ccc(Cl)cc1,"activity, negative = inhibition",[1]; [12],-8.03% (inactive) and -6.63% (inactive)
same,"activity, negative = inhibition",[1]; [13],-3.67% (inactive) and -0.286% (inactive)
same,Potency,3D7,inactive
same,Potency,7G8,inactive
same,Potency,AA1029,inactive
same,Potency,AS120,inactive
same,Potency,ATS189,inactive
CCCCCCCCCCCCCCCCCCOCC(O)CO (centres undefined),"activity, negative = inhibition",[1]; [12],11.2% (inactive)
same,"activity, negative = inhibition",[1]; [13],11.4% (inactive)
same,Potency,3D7,inactive
same,Potency,7G8,inactive
same,Potency,AA1029,inactive
same,Potency,AS120,inactive
same,Potency,ATS189,inactive
CC1(C)CO[C@@H](CC(=O)O)CN1,"activity, negative = inhibition",[1]; [12],1.48% (inactive)
same,"activity, negative = inhibition",[1]; [13],5.08% (inactive)
same,Potency,3D7,inactive
same,Potency,7G8,inactive
same,Potency,AA1029,inactive
same,Potency,AS120,inactive
same,Potency,ATS189,inactive
C=Cc1c(C)c2cc3[nH]c(cc4nc(cc5nc(cc1[nH]2)C(C)=C5CCC(=O)O)C(CCC(=O)O)=C4C)c(C)c3C=C,"activity, negative = inhibition",[1]; [12],-6.02% (inactive)
same,"activity, negative = inhibition",[1]; [13],6.67% (inactive)
same,Potency,3D7,inactive
same,Potency,7G8,inactive
same,Potency,AA1029,inactive
same,Potency,AS120,inactive
same,Potency,ATS189,inactive
